Screening data: PubChem, DiRusso Lab, Biochemistry Department, University of Nebraska
The sample as a whole holds a higher share of hits than the screen did.
Algae TAG accum – inducers of triacylglycerol accumulation in Chlamydomonas reinhardtii algae; Chlamydomonas reinhardtii TAG, Nile Red fluorescence, 72 h; 44,000 compounds, 0.84% hits; AID 1159537; calls only at 10 µM (by protocol); call rule not given here;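 further: hits raise Nile Red signal meaning more stored TAG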
Large screens that a line does not name were inactive.

O=[N+]([O-])c1ccccc1S(=O)(=O)N1CCN(C2CCN(Cc3ccccc3)CC2)CC1	Algae TAG accum active
CC(=O)N(CCC(c1ccccc1)C1CCOC(C)(C)C1)Cc1ccccc1 (stereo unspecified)	none
Clc1cccc(CN2CCC(N3CCCCCC3)CC2)c1	none
C=CCc1cc(OC)ccc1OCCOCCn1ccnc1	Algae TAG accum active
Cc1cccc(S(=O)(=O)Nc2cccc([N+](=O)[O-])c2)c1	none
O=C(CN(Cc1ccccc1)S(=O)(=O)c1ccc(Br)cc1)N1CCOCC1	none
CC1CCCC(NC2CCN(Cc3ccccc3)CC2)C1 (stereo unspecified)	none
CC1(C)CC(NC(=O)Cc2ccccc2[N+](=O)[O-])CC(C)(C)N1	Algae TAG accum active
COc1ccccc1N1CCN(C2CCN(Cc3ccc(Br)cc3)CC2)CC1	none
Cc1cc(C)c(NC(=O)COc2ccccc2C)c(Cl)c1	none
O=C(c1ccc(CN2CCc3ccccc3C2)cc1)N1CCN(c2ccccc2F)CC1	Algae TAG accum active
c1ccc(CN2CCC(N3CCN(Cc4ccccn4)CC3)CC2)cc1	none
COc1ccc(Cl)cc1C(=O)Nc1sc2c(c1C(N)=O)CCC2	none
OC(COc1ccc(Cl)cc1Cl)CN1CCN(Cc2ccccc2)CC1 (stereo unspecified)	Algae TAG accum active
Cc1ccc(N(CC(=O)Nc2ccc(F)cc2F)S(C)(=O)=O)cc1C	none
O=C(NCCC1=CCCCC1)c1ccc(F)cc1	none
O=[N+]([O-])c1ccccc1S(=O)(=O)N1CCN(Cc2ccccn2)CC1	none
N#C/C(=C/C=C/c1ccccc1)c1nc(-c2ccc([N+](=O)[O-])cc2)cs1	none
COc1ccccc1N(CC(=O)Nc1ccccc1Cl)S(C)(=O)=O	none
O=C(CSc1nnc(-c2ccc(Cl)cc2Cl)o1)Nc1ccc(Br)cc1	none
COc1ccc(NC2=NS(=O)(=O)c3cc([N+](=O)[O-])ccc32)cc1	none
COc1ccc(N2CCN(Cc3cccs3)CC2)cc1	none
O=C(Nc1ccccc1)Oc1ccccc1Br	none
C=CCc1cc(OC)ccc1OCCn1ccnc1	none
CC1CCCCN1S(=O)(=O)c1ccc([N+](=O)[O-])cc1 (stereo unspecified)	none
COc1cc(CNc2ccc3cn[nH]c3c2)ccc1O	none
